# Screen size: about 69,000 compounds; about 8,600 (12%) showed an effect of 50% or more. The entries come from a sample that favours strong results as a whole.
# Tested on: Plasmodium berghei
# Assay: Screen against P. berghei liver stage (PbLuc), transformed with Luciferase, at 10uM
# Type: functional, HepG2
# Conditions: tested at 10 uM
row,Compound,INHIBITION
1,Cn1ccnc1-c1nccn1-c1cccc(CN2CCCC2)c1,39.9%
2,CC(C)(C)c1ccc(OCc2nc3c(c(=O)[nH]2)CCNC3)cc1,-13.3%
3,CN(C)CCN1CCOCC2(C1)CN(Cc1ccsc1)CCO2 (configuration not stated),25.6%
4,CC(Cn1ccnc1)NC(=O)N1CCN(Cc2ccncc2)CC1 (configuration not stated),13.03%
5,CCn1ncc(S(=O)(=O)N2CCCC3(CC=CNC3=O)C2)c1C (configuration not stated),46.2%
6,O=C(c1ccc2[nH]cnc2c1)N1CCC(Oc2ccccn2)CC1,35.2%
7,Cc1nnc([C@@]23CCO[C@@H]2CCN(Cc2nccs2)C3)o1,37.6%
8,COCC(=O)N1CCC(c2cc(-c3ccc(N)nc3)cc(C)n2)CC1,7.19%
9,COc1ccc2c(c1)OCC(CNC(=O)c1ccncc1)C2 (configuration not stated),4.2%
10,COc1cc(C(=O)NCc2cc(N3CCOCC3)ncn2)ccn1,63.7%
11,CC(C)NC1CC2(CCNCC2)c2cc(F)ccc21 (configuration not stated),-33.1%
12,COc1cc(-c2cc(OC)c(OC)c(OC)c2)ncn1,-7.79%
13,O=C1NCCN1CCNc1cc(-c2ccncc2)nc2ccnn12,-4.91%
14,Cc1cnn(CC2CCCCN2C(=O)c2n[nH]c3ccccc23)c1 (configuration not stated),-43.5%
15,OC1(Cn2ccc3ccncc32)CCN(Cc2ccccn2)CC1,37%
16,Cc1nc(CCNC(C)c2ccc3c(c2)OCCCO3)cs1 (configuration not stated),10%
17,N#Cc1ccc(OC2CCN(C(=O)c3cncc(Br)c3)CC2)nc1,54.5%
18,CN(c1ccc(C(C)(C)C)cc1)S(=O)(=O)c1cc(C(=O)O)cs1,20.6%
19,Cc1cc(CN2CCCC2)cc(Oc2nc(C)cnc2C)c1,89.4%
20,CCNC(=O)[C@@H]1C[C@H](NC(=O)c2cncnc2C)CN1Cc1ccsc1,22.6%
21,C=Cc1ccc(CN2CCCC3(CNC(=O)c4ccccc4O3)C2)cc1 (configuration not stated),29.2%
22,CC(C)c1n[nH]c(C2CN(CCc3cccs3)CCO2)n1 (configuration not stated),-21.9%
23,Cn1ccnc1CNC(=O)c1ccnc(C2CCNCC2)c1,-12.4%
24,CN(CC(=O)NC(C)(C)C)Cc1cccc2c1OCCO2,65%

row,Compound,INHIBITION
1,CCCOc1ccc(C(=O)Oc2cc(=O)n3cccc(C)c3n2)cc1,0.207%
2,CCCS(=O)(=O)N1C[C@@H]2C[C@H](C(=O)Nc3cccnc3)[C@H](C1)O2,34.6%
3,CCCS(=O)(=O)N1CCC2(CN(c3cnn(C)c3)C(=O)CN2C)C1 (configuration not stated),21.6%
4,CC(C)Oc1cccc(C(=O)Nc2nncs2)c1,-16.8%
5,CSC(C)(C)CNC(=O)NCc1cccc(-n2cncn2)c1,-17.9%
6,O=c1c2cc3c(cc2nnn1Cc1ccccc1)OCCO3,15.1%
7,CCn1nc2c(cc1=O)CN(CC(=O)Nc1nc(C)c(C)s1)CC2,-0.188%
8,Cc1cc(C(F)(F)F)nc(CCNc2nc(C)nc3c2cnn3C)n1,15.3%
9,Cc1n[nH]c2c1C(c1ccc(Br)cc1)SCC(=O)N2 (configuration not stated),61.8%
10,COc1cc2cc(C(=O)NCC(=O)O)n(C)c2c(OC)c1OC,57.3%
11,Cc1cc(N2CCCC(c3[nH]ncc3Cc3ccccc3)C2)nc(N)n1 (configuration not stated),86.8%
12,Cc1ccc(C(CNC(=O)c2cc(=O)c3ccccc3[nH]2)N(C)C)cc1 (configuration not stated),-5.22%
13,COCCC(=O)N1CC2(CCN(c3ccccc3)C2)C1,12.1%
14,COCc1noc(-c2cc(Cl)c3c(c2)OCO3)n1,-26.1%
15,Cc1nc(N2CCN(C(=O)NCc3cscn3)CC2)sc1C,43.9%
16,CCCN1CCC(N2CCC(Cn3cc(C4CC4)nn3)CC2)CC1,52.2%
17,CCc1n[nH]c(C2CN(CCS(C)(=O)=O)CCO2)n1 (configuration not stated),25.6%
18,Cc1ccc(C(=O)N2CC[C@@]3(O)CCCC[C@H]3C2)cc1,56.3%
19,CCC(C)N(Cc1ccsc1)C(=O)c1ccc(CO)cc1 (configuration not stated),2.7%
20,O=C(CCO)N1CCC2(CCc3ccc(-c4ccoc4)cc32)CC1,0.923%
21,Cc1nc(CN(C)C2CCN(CCc3ccccn3)C2)no1 (configuration not stated),-41.6%
22,COCCN(Cc1ccc(F)cc1Cl)C(=O)c1ccc(=O)[nH]n1,16.6%
23,c1cnc2c(c1)cc([C@H]1CCCO1)n2CCN1CCCC1,17.1%
24,CC(C)NC(=O)N1C[C@@H]2C[C@H](C(=O)N3CCCC3)[C@H](C1)O2,43.9%

row,Compound,INHIBITION
1,CCCN1CCC(NC(=O)c2csc(C)c2C)CC1,64.4%
2,Cc1cc(C(=O)N2CCc3ncc(CN4CCOCC4)n3CC2)no1,35.8%
3,CC(C)c1nc(C2CCCN2C(=O)c2cc(Cl)c[nH]2)no1 (configuration not stated),6.09%
4,COc1ccccc1CN1C[C@@H](F)[C@@H](OCc2nc3cnccc3[nH]2)C1,-25.2%
5,CN(C)CCN1C(=O)CCCC12CCCN(Cc1cccs1)C2 (configuration not stated),-3.58%
6,COC(=O)c1ccc(Cn2cccc(C(F)(F)F)c2=O)c(OC)c1,33.1%
7,CCN1CCN(C(=O)COCc2nc(-c3ccncc3)no2)CC1,-2.92%
8,Cc1ccc(C(=O)N2C[C@@H]3CC[C@H]2CN(S(=O)(=O)N(C)C)C3)c(O)c1,24.7%
9,C=C(C)CN1CCC(NC(=O)NCCc2cccc(C(N)=O)c2)CC1,57.3%
10,Cc1cc(CCC(=O)NCc2ncc[nH]2)ccc1Br,54.8%
11,O=C(c1cc(C2CC2)[nH]n1)N1CCN(Cc2ccsc2)CC1,36.4%
12,CCC1CN(C(=O)CN2CCN(c3nccc(OC)n3)CC2)CCO1 (configuration not stated),-28.4%
13,Cc1nnc(CN(C)S(=O)(=O)c2ccc(Br)cc2Cl)n1C,33.1%
14,CCC[C@H]1CN(c2nc(CO)cs2)C[C@@H]1NC(=O)C1CCC1,48.2%
15,O=C1N(CC2CCC2)CCCC12CCN(S(=O)(=O)c1cccnc1)C2 (configuration not stated),-21.8%
16,O=C(NCCS(=O)(=O)N1CCc2ccccc21)c1c(O)cc(F)cc1F,42%
17,NC(=O)c1ccc(N2CCN(CCCc3cn[nH]c3)CC2)cc1,-62.8%
18,Cc1cc(C(=O)N2CCN(c3nc4c(C(C)C)cccc4s3)CC2)on1,92.1%
19,O=C(c1cc(Cn2ccc3ccccc32)[nH]n1)N1CCOCC1,16.2%
20,NC(=O)CN(Cc1ncc(-c2ccc(Cl)cc2)o1)C1CCCC1,-46.6%
21,Cc1nc([C@@H]2C[C@H]3CN(Cc4scnc4C)C[C@H]3O2)no1,-35.2%
22,CCOCCCNC(=O)c1cn(CC)nc1C,11.8%
23,CC(=O)NCCn1ccnc1-c1cccc(C(C)N(C)C)c1 (configuration not stated),30.3%
24,CC(OCC1CC1)C(=O)Nc1ncn(CC(=O)N2CCCCCC2)n1 (configuration not stated),51.7%
